# Test results from PubChem BioAssay AID492950 (Southern Research Specialized Biocontainment Screening …, 2010).
# Potency and affinity values are given separately. The source made the active and inactive calls. Entries that show only a call come without a potency. The rule behind the calls is not given here.
# Experiment: mammalian cell cytotoxicity, dose response, cytotoxicity control (AID 492950)
# Conditions: cytotoxicity counter-screen; series mostly up to 40 µM
row,SMILES,outcome
1,CCCCc1ccc(NC(=O)CSCc2cc(=O)[nH][nH]2)cc1,inactive
2,CC(=O)Nc1cc(OC(=O)c2ccco2)cc(OC(=O)c2ccco2)c1,inactive
3,O=C1NC2=C(CCc3ccccc32)C(c2ccccc2)N1 (stereo not given),inactive
4,COc1ccc(-c2[nH]nc3c2C(c2ccoc2)C(C#N)=C(N)O3)cc1 (stereo not given),inactive
5,C/C(=N\NC(=O)Cc1cc(=O)[nH][nH]1)c1cccc([N+](=O)[O-])c1,inactive
6,C/C(=N\NC(=O)c1ccncc1)c1cc2ccccc2oc1=O,inactive
7,CC1=NNC(=O)C1Cc1c(Cl)cccc1Cl (stereo not given),inactive
8,CC(/C=N/NC(=O)Cc1cc(=O)[nH][nH]1)=C\c1ccccc1,inactive
9,O=C(Cc1ccccc1)c1c[nH]c(C(=O)C(Cl)(Cl)Cl)c1,inactive
10,Cc1ccc(SCc2[nH]nc3c2C2(CCSCC2)C(C#N)=C(N)O3)cc1,inactive
11,Cc1nn(C)c(C)c1C1C(C#N)=C(N)Oc2n[nH]c(C)c21 (stereo not given),inactive
12,COc1cccc(-c2[nH]nc3c2C(c2ccsc2)C(C#N)=C(N)O3)c1 (stereo not given),inactive
13,Cc1ccc(SCC2=NNC(=O)C2)cc1,inactive
14,O=C1CC(CSc2ccc(Cl)cc2)=NN1,inactive
15,O=c1cc(-c2ccc(Cl)c(Cl)c2)[nH][nH]1,inactive
16,O=C(Cc1cc(=O)[nH][nH]1)N/N=C/c1c(F)cccc1Cl,inactive
17,Cc1[nH]n(-c2ccccc2)c(=O)c1C(c1cccc([N+](=O)[O-])c1)c1c(C)[nH]n(-c2ccccc2)c1=O,inactive
18,Cc1ccsc1/C=N/NC(=O)Cc1cc(=O)[nH][nH]1,inactive
19,O=C(CSCc1cc(=O)[nH][nH]1)Nc1ccc(F)cc1,inactive
20,COc1ccc(/C=C2/C(=O)N(c3ccccc3)N=C2C)cc1OC,inactive
21,O=C(Cc1cc(=O)[nH][nH]1)N/N=C/c1c(Cl)cccc1Cl,inactive
22,CCOc1ccc(-c2[nH]nc3c2C(c2ccc(O)cc2)C(C#N)=C(N)O3)cc1 (stereo not given),inactive
23,Fc1ccc(Oc2nc(-c3ccccc3)nnc2C(F)(F)F)cc1,inactive
24,O=C(Cc1cc(=O)[nH][nH]1)N/N=C/c1cccc(Cl)c1Cl,inactive
25,O=C(Cc1cc(=O)[nH][nH]1)N/N=C/c1ccccc1Cl,inactive
26,COc1ccc(/C=C2/C(=O)N(c3ccccc3)N=C2C)c(OC)c1,inactive
27,CCCc1[nH]nc2c1C(c1ccoc1)C(C#N)=C(N)O2 (stereo not given),inactive
28,Cc1nc2ccccc2c2c1C(=O)N(C)C2=O,inactive
29,N#CC1=C(N)Oc2n[nH]c(-c3cccs3)c2C1c1ccccc1C(=O)O (stereo not given),inactive
30,O=C(CSc1nnc(-c2ccccc2Cl)o1)Oc1ccc(Br)cc1,inactive
